Where “and” joins values, the source holds several entries; their conditions need not be identical. Identical values can stand only once. Hit rate of the full screen: of about 340,000 compounds, about 3,300 (0.97%) were called active. Not shown: some 9% with an inconclusive outcome. Calls come from the whole dose curve; as a rule, active = well fitted inhibition curve with a large enough effect; inconclusive = small, poorly fitted or top-dose-only effect, or effect the other way; inactive = flat fitted curve, though single readings scatter. The list shows a part of the results.
assay: qHTS Assay for Modulators of miRNAs and/or Inhibitors of miR-21; details: HeLa miR-21-FLuc reporter, luciferase luminescence, 48 h; actives lower the signal; note: nearly all actives have a fitted effect of over 55% in size
Method in brief: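 Compounds were titrated across several concentrations (up to approximately 40 uM) and incubated 48 hours with HeLa miR-21-FLuc reporter cells (miR-21 target sequence downstream of FLuc, endogenous miR-21). Readout was firefly luciferase luminescence after lytic detection reagent.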
Potency is the fitted concentration of half-maximal effect.

SMILES	Potency
COc1ccc(NC(=O)c2cc3ccccc3o2)c(OC)c1	0.585 µM (active)
COc1ccc(-c2noc(CSc3ccccc3)n2)cc1OC	11.7 µM (active)
COc1ccc(/C=N/NC(=O)c2ccoc2C)cc1O	6.56 µM (active)
CCc1ccc(C(=O)Nc2cc(C)ccc2F)s1	6.56 µM (active)
CCCCCC(=O)Nc1ccc2ccccc2c1	4.65 µM (active)
O=C(CC1CS(=O)(=O)CC1CC(=O)Nc1ccc2c(c1)OCCO2)Nc1ccc2c(c1)OCCO2 (stereo not drawn)	7.36 µM (active)
COc1ccc2oc(=O)c(C(=O)N3CCN(c4ccccc4C)CC3)cc2c1	2.07 µM (active)
Cc1cc(N)n2ncc(-c3ccccc3)c2n1	3.29 µM (active)
COc1ccc2nc(SCC(=O)C(C)(C)C)[nH]c2c1	6.56 µM (active)
COc1cc(NC(=O)c2ccccc2Cl)ccc1NC(=O)c1cccs1	2.07 µM (active)
CC1=NN(C(N)=S)C(=O)C1N=Nc1ccc(C)cc1C (stereo not drawn)	3.69 µM (active)
Cc1c(C(=O)NNC(=S)Nc2cccc(Cl)c2)nnn1-c1ccccc1	16.5 µM (active)
CCC(=O)Nc1cccc(NC(=S)NC(=O)c2cc3ccccc3o2)c1	0.585 µM (active)
COc1ccc(N=Nc2ccc3ccccc3c2)c(O)c1	0.233 µM (active)
COc1ccc(/C(N)=N/OC(=O)C2CCCCC2)cc1	4.65 µM (active)
C=CCn1c(SCC(N)=O)nc2scc(-c3ccc(C)o3)c2c1=O	5.85 µM (active)
O=S(=O)(Nc1ccc2oc(-c3ccccc3)nc2c1)c1ccccc1	18.5 µM (active)
O=C(O)c1ccc(N/N=C/c2ccc(-c3ccccc3Cl)o2)cc1	0.293 µM (active)
Cc1ccc(Nc2nc(C)cs2)cc1	6.56 µM (active)
Cc1c(C(=O)N2C[C@@H](C)O[C@@H](C)C2)oc2c(F)cccc12	13.1 µM (active)
CCCc1cc(C(=O)NNC(=S)Nc2cccc(C)c2)cs1	3.69 µM (active)
Clc1ccc(Cc2nnc(-c3cccs3)o2)cc1	18.5 µM (active)
CCC(C)c1ccc(OCc2ccc(C(=O)O)o2)cc1 (stereo not drawn)	0.233 µM (active)
CCOC(=O)COc1ccccc1C1Nc2ccccc2C(=O)N1c1cccc(Cl)c1 (stereo not drawn)	5.85 µM (active)
O=C(/C=C\Nc1ccc2c(c1)OCO2)c1ccc(Cl)s1	0.464 µM (active)
CN(C)c1ccc(-c2nnc(-c3cccnc3)o2)cc1	1.31 µM (active)

SMILES	Potency
BrCCOCCOc1ccc2ccccc2c1	18.5 µM (active)
O=C(CSc1nc(-c2ccc(F)cc2)cs1)N1CCOCC1	6.56 µM (active)
O=C1C=C(N2CCCCCC2)C(=O)N1c1ccc(Cl)cc1	5.21 µM (active)
CCOC(=O)c1cnc(SCc2ccc(C)cc2)nc1N	7.94 µM (active)
CN1CCC(Oc2ccc(Sc3ccccc3)cc2)CC1	5.21 µM (active)
Cc1ccnc(NC(=S)NC(=O)c2ccco2)c1	1.17 µM (active)
Nc1nc(-c2cc3ccccc3o2)cs1	2.33 µM (active)
CCc1ccccc1NC(=O)CSc1nc(C)c(C(=O)Nc2ccccc2)c(-c2ccc(Cl)cc2)c1C#N	23.3 µM (active)
CN(CC(=O)NCCc1ccccc1)Cc1ccco1	14.7 µM (active)
O=C(C[n+]1cn(C(F)F)c2ccccc21)c1ccc(OC(F)F)cc1	5.85 µM (active)
CCc1ccc2nc(N3C(=O)C(O)=C(C(=O)c4ccco4)C3c3cccs3)sc2c1 (stereo not drawn)	6.56 µM (active)
O=C(Nc1ccc2oc(-c3ccccc3)nc2c1)c1ccccc1F	1.31 µM (active)
O=c1cc(CNc2ccc(Br)cc2)nc2sccn12	18.5 µM (active)
COc1ccc(OCc2cc(C(=O)N3CCSCC3)no2)c(Cl)c1	4.65 µM (active)
CCC(=O)c1ccc(OCc2ccc(C#N)cc2)cc1	9.27 µM (active)
CCOc1ccc(Nc2nc(-c3cccnc3)cs2)cc1	0.585 µM (active)
O=C(CCCOc1ccc(Cl)cc1Cl)Nc1ccccn1	11.7 µM (active)
CCCC(=O)Nc1ccc2c(c1)Cc1ccccc1-2	1.85 µM (active)
C=CCSc1ncc(C(=O)OCC)c(N)n1	16.5 µM (active)
Clc1ccc(CSc2nnc3ccccn23)c(Cl)c1	16.5 µM (active)
COc1ccc(N=Nc2ccc(N)nc2N)cc1	2.61 µM (active)
Cc1ccc(-c2nnc(-c3cccnc3)o2)cc1	4.65 µM (active)
COc1cccc(/C(C)=N/Nc2ncc(Cl)cc2Cl)c1	16.5 µM (active)
Nc1c(-c2cccc([N+](=O)[O-])c2)nc2ccccn12	5.85 µM (active)
CCOc1ccc(/C=C/C2=NNC(=O)CC2)cc1	5.85 µM (active)
Cc1ccc2nc(/C=C/c3cccc(F)c3)ccc2c1	0.521 µM (active)

SMILES	Potency
COc1cc(C=O)ccc1OCc1cccc(Br)c1	14.7 µM (active)
Cc1ccc(N(CC(=O)Nc2ccc3c(c2)OCCO3)S(C)(=O)=O)cc1	10.4 µM (active)
CC(=O)NCCC(=O)Nc1nc2ccc(Oc3ccccc3)cc2s1	1.65 µM (active)
Oc1ccc(-c2csc(Nc3ccccn3)n2)cc1O	2.61 µM (active)
Cc1ccc(Nc2nc(-c3ccncc3)cs2)cc1	0.656 µM (active)
Cc1ccc(NC(=O)Cc2noc3ccccc23)cc1	7.36 µM (active)
CNC(C)C#Cc1ccc2c(=O)c3c(OC)cccc3oc2c1 (stereo not drawn)	3.69 µM (active)
C/C(=N/NC(=O)c1cccs1)c1cccs1	2.93 µM (active)
Clc1ccc(Cc2nnc(-c3ccccc3Br)o2)cc1	16.5 µM (active)
N#C/C(=C\c1c[nH]c2ccccc12)c1nnc2n1CCCCC2	18.5 µM (active)
Cc1cccc(NC(=O)Cc2noc3ccccc23)c1	5.85 µM (active)
CC(=O)NCCC1CCCCN1C(=O)c1cc(COc2cc(C)ccc2C)on1 (stereo not drawn)	7.36 µM (active)
CCSc1nnc(NC(=O)c2ccccc2)s1	1.31 µM (active)
COc1ccc(N/C=C\C(=O)c2ccc3c(c2)OCO3)cc1OC	14.7 µM (active)
O=C(CSc1ccc(-c2ccccc2)nn1)c1cccs1	7.36 µM (active)
N/C(=N\C(=S)Nc1ccccc1)c1ccccc1	0.927 µM (active)
O=C(COc1ccccc1Br)Nc1ccc2c(c1)OCCCO2	0.927 µM (active)
Cc1nc2c(-c3ccc(F)cc3)cnn2c(N)c1-c1ccc(F)cc1	0.414 µM (active)
CCOc1ccc2nc(SCC(=O)N(C)C)[nH]c2c1	7.36 µM (active)
CCOc1ccc(/C=N/NC(=O)c2ccoc2C)cc1OC	7.36 µM (active)
CCOC(=O)c1cccnc1SCc1cc(=O)n2ccccc2n1	13.1 µM (active)
CCCCCNc1nc(-c2ccccc2)cs1	1.65 µM (active)
Cc1cccc(Nc2nc3c(s2)CCCC3)c1	2.07 µM (active)
O=c1cc(-c2ccc3c(c2)OCCO3)oc2ccc(Cl)cc12	0.185 µM (active)
O=C(CSc1ccccc1)Nc1ccc2c(c1)OCO2	13.1 µM (active)
Cc1cccc(NC(=S)NNC(=O)c2csc(C)c2)c1	2.93 µM (active)

SMILES	Potency
COc1cccc2oc3ccc(C#CC4(N)CCCCC4)cc3c(=O)c12	7.36 µM (active)
Cc1nc(N)sc1-c1csc(Nc2ncccn2)n1	2.93 µM (active)
Cc1nn(-c2ccc(Br)cc2)c(=O)c2ccccc12	2.93 µM (active)
CCCCC(=O)Nc1ccc2c(c1)oc1ccccc12	2.33 µM (active)
O=C(OC1CCCCC1)c1cc2ccccc2oc1=O	16.5 µM (active)
O=C(Nc1ccccc1Br)c1cc(=O)c2ccccc2o1	2.07 µM (active)
O=C(CSc1nc2ccccc2o1)c1cc2ccccc2oc1=O	14.7 µM (active)
c1ccc(-c2cnc(-c3cccnc3)o2)cc1	13.1 µM (active)
CCSc1nnc(NC(=O)COc2ccccc2[N+](=O)[O-])s1	3.69 µM (active)
COc1cc(N/N=C/c2ccc(N(C)C)cc2)ncn1	0.208 µM (active)
Cc1ccc(-c2nn(-c3ccccc3)cc2CO)cc1	14.7 µM (active)
COc1cccc(/C(C)=N/N=C(\C)c2cccc(OC)c2)c1	4.14 µM (active)
c1ccc(SCc2nc(-c3ccccn3)no2)cc1	2.82 µM (active)
Cc1cccc(NC(=S)NNC(=O)c2ccccc2Br)c1	2.07 µM (active)
COc1ccc(CN(C(=O)c2cc3ccccc3oc2=O)C2CCS(=O)(=O)C2)cc1OC (stereo not drawn)	5.85 µM (active) and 13.1 µM (active)
O=C(Nc1ccc2c(c1)OCCO2)C1CC1c1ccccc1 (stereo not drawn)	7.36 µM (active)
O=C(CSc1ccc(-c2ccccc2)nn1)c1ccccc1	16.5 µM (active)
O=C1NCC2=C1C(c1ccccc1)Nc1ccccc1N2 (stereo not drawn)	14.7 µM (active)
N=c1oc2ccccc2cc1C(=O)Nc1cccc(F)c1	0.165 µM (active)
CC(C)Oc1cccc(C(=O)NC2=NCCS2)c1	3.69 µM (active)
O=C(Cc1noc2ccccc12)Nc1ccccn1	14.7 µM (active)
O=C(NCCc1c[nH]c2ccccc12)c1ccc(Cl)cc1	7.36 µM (active)
c1ccc(-c2onc3cc4c(cc23)OCCO4)cc1	2.07 µM (active)
Cc1cccc(NC(=O)c2ccc(OC3CSC3)cc2)c1	2.93 µM (active)
Cc1ccc2nc(-c3ccc(NC(=O)CCN4C(=O)c5ccccc5C4=O)cc3)sc2c1	0.0927 µM (active)

Source: PubChem BioAssay AID2289 (National Center for Advancing Translational Sciences (NCATS), 2010)
